What all share (experiment): NCI-60 one-dose screen, 48 h (100 = growth as untreated, 0 = no growth, -100 = all killed)
Conditions in all cases: 10 µM unless noted

Assay [1] relates to NCI-H23 lung.
For assay [2], the system named is NCI-H226 lung.
Assay [3] concerns NCI-H322M lung.
In assay [4] the test system is HOP-62 NSCLC.
Assay [5] has as its system NCI-H460 lung.
Assay [6] concerns HOP-92 NSCLC.
The subject of assay [7] is NCI-H522 lung.
Assay [8] deals with A549/ATCC NSCLC.
Assay [9] concerns 786-0 renal.
Assay [10] relates to COLO 205 colon.
Assay [11] has as its system DU-145 prostate.
The subject of assay [12] is K-562 leukemia.
The subject of assay [13] is MALME-3M melanoma.
The test system of assay [14] is MDA-MB-231 breast.
Assay [15] deals with RXF 393 renal.
Assay [16] concerns SF-268 CNS.
In assay [17] the test system is SF-295 CNS.
The subject of assay [18] is SF-539 CNS.
The subject of assay [19] is UACC-257 melanoma.
In assay [20] the test system is M14 melanoma.

The panel holds about 83,000 compounds, 20% with a hit somewhere; the sample as a whole holds those more often.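 Interpretation: 100, growth as untreated; towards 0, rising growth inhibition; 0, no net growth; 0 to -100, cell death. Compounds scoring below 10 were considered active.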 Values without a mark were called inactive. Calls of active or inactive are those of the source.

Regarding `CC1(C)CC[C@]2(C(=O)NCC#CCN3CCOCC3)CC[C@]3(C)C(=CC[C@@H]4[C@@]5(C)Cc6c([nH]c7ccccc67)C(C)(C)[C@@H]5CC[C@]43C)[C@@H]2C1`, the growth in assay [1] is 95.9%; in [2], 95.1%; in [3] it was 96.1%; in assay [4], 98.1%; in assay [5] it was 90.1%; in [6], 79.8%. The growth in assay [7] is 85.2%; in assay [8] it was 72%; in assay [9] it was 92.7%; in assay [10], 30.5%; in assay [11] it was 103%; in assay [12], 65.3%. Also, the growth in assay [13] was 95%; in assay [14], 91.4%; in assay [15] it was 98.6%; in [16] it was 87.7%; in assay [17], 79.7%; in assay [18], 107%. For the same compound, the growth in [19] is 47.5%; in [20], 80.7%.

With `O=C(Nc1ccc2cc3ccc(NC(=O)NC4CCCCC4)cc3nc2c1)NC1CCCCC1`, the growth was 87.5% in [1]; 97.7% in assay [2]; 104% in [3]; 89.2% in [4]; 103% in [5]; 99.8% in [6]. Also, the growth in assay [7] was 103%; in [8] it was 101%; in assay [9], 60.1%; in assay [10] it was 100%; in assay [11], 97.3%; in assay [12] it was 16.8%. In addition, the growth was 106% in assay [13]; 101% in assay [14]; 15.7% in assay [15]; 68.1% in [16]; 45.6% in assay [17]; 50.1% in [18]. For the same compound, the growth in assay [19] is 99.8%; in assay [20], 90.5%.

Take `NC(=O)c1cccc(-n2ccc3cc(NC(=O)Nc4cc(C(F)(F)F)cc(C(F)(F)F)c4)ccc32)n1`: the growth is 44.5% in assay [1]; 70% in [2]; 71.4% in assay [3]; 44.8% in [4]; 29% in assay [5]; 52.5% in assay [6]. Besides, the growth in assay [7] is 59.1%; in [8] it was 34.1%; in assay [9], 24.3%; in assay [10] it was 62.5%; in assay [11], 50.7%; in assay [12], 33.4%. In addition, the growth in assay [13] was 43.1%; in [14], 65.5%; in assay [15], 7.56% (active); in assay [16] it was 38.5%; in assay [17], 18.5%; in [18], 52.2%. For the same compound, the growth in assay [19] was 72.2%; in assay [20], 51%.

As for `COc1ccc(/C(C)=N/NC(=O)CSc2nc3ccccc3c(=O)n2Cc2ccc(S(N)(=O)=O)cc2)c(OC)c1`, the growth in assay [1] was 101%; in assay [2], 93.9%; in [3], 94.8%; in assay [4] it was 100%; in [5] it was 102%; in assay [6], 112%. Further, the growth in [7] is 96%; in assay [8], 102%; in [9] it was 105%; in assay [10], 118%; in assay [11], 108%; in assay [12] it was 94.9%. The growth was 102% in assay [13]; 96.2% in assay [14]; 102% in assay [15]; 91.8% in assay [16]; 98.7% in assay [17]; 100% in [18]. Further, the growth in [19] was 107%; in assay [20] it was 104%.

As for `Nc1c(C(=O)Nc2ccc(Cl)cc2)cc(-c2nc3ccccc3s2)c(=O)n1NS(=O)(=O)c1ccc(Cl)cc1`, the growth in [1] was 92.7%; in [2] it was 86.4%; in [3], 93.8%; in assay [4], 102%; in [5], 106%; in assay [6] it was 96.2%. Moreover, the growth was 91.3% in assay [7]; 104% in assay [8]; 101% in [9]; 105% in [10]; 107% in assay [11]; 95.7% in assay [12]. For the same compound, the growth in [13] is 107%; in assay [14], 94.1%; in assay [15], 104%; in [16], 96.7%; in [17], 98.4%; in assay [18] it was 102%. The growth in [19] was 104%; in [20] it was 98.2%.

As for `Cc1ccc(S(=O)(=O)Nc2ccc(Cl)cc2)cc1`, the growth in assay [1] is 91.6%; in assay [2], 96.6%; in [3] it was 94%; in [4], 98.4%; in [5] it was 105%; in assay [6], 86.9%. The growth in assay [7] was 104%; in assay [8], 94%; in assay [9], 100%; in [10] it was 111%; in [11] it was 118%; in assay [12], 97.6%. Also, the growth was 100% in [13]; 86.6% in assay [14]; 103% in [15]; 107% in assay [16]; 91.2% in assay [17]; 104% in assay [18]. The growth in assay [19] was 105%; in [20], 103%.

Take `CCCCCCC/C=C/[C@H]1O[C@]2(O)C(=O)C=C3C[C@@H](O[C@@H]4O[C@H](CO)[C@@H](O)C(O)[C@@H]4O)C[C@@H]3[C@H]2C=C1C` (stereo not given in full): the growth in [1] is 43.6%; in assay [2], -20.8% (active); in [3], 54.3%; in assay [4], 1.36% (active); in assay [5] it was 38.3%; in assay [6], 11.8%. For the same compound, the growth in assay [7] is -57.6% (active); in [8], 59.8%; in [9], -52.4% (active); in assay [10], 11.8%; in assay [11] it was 20.6%; in assay [12], -5.09% (active). The growth in assay [13] is 1.95% (active); in [14], -8.64% (active); in assay [15], -80.3% (active); in assay [16], 21.8%; in assay [17] it was 37.5%; in assay [18], -43.7% (active). The growth in assay [19] is -7.54% (active); in [20], -23.6% (active).
